A selection: hits, their analogues and other compounds. The true share with any hit is near 19%.
TDP1 block = blocks human tyrosyl-DNA phosphodiesterase 1; recombinant TDP1, AlphaScreen DNA substrate cleavage; Potency, µM (top dose mostly 130 µM), for the others: top-dose activity change, negative = inhibition, most hits filed as inhibitors; 350,000 compounds, 0.28% hits; AID 485290; also: potency is read from the fitted curve at half-maximal effect; nearly all actives have a fitted effect of over 40% in size
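Signal: AlphaScreen proximity between streptavidin donor and anti-FITC acceptor beads on intact substrate. Reaction: Tdp1 1 nM, substrate 15 nM final, 5 min RT after 15 min compound preincubation.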
Giardia kill = kills Giardia lamblia; activity change, % at 7.66 µM, hits read low; Giardia lamblia trophozoite viability; 340,000 compounds, 0.15% hits; in the data active = activity change below about -80%; inconclusive = between about -30% and that limit;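 also: parasites exposed to compound for two days anaerobically before the ATP read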
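Giardia trophozoites, 100 cells per well, were exposed to compounds for 48 hrs at 37 deg C under anaerobic conditions; viability was then read as ATP content by bioluminescence after 15-30 min at room temperature.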
DT40 TDP1 CPT = DT40-hTDP1 cell growth loss with CPT | chicken DT40 Tdp1-/-;hTDP1 cells + 20 nM CPT, ATP luminescence, 48 h | Potency, µM (titrated, usually from 46.2 µM), for the others: at the highest dose activity change, negative = growth inhibition, hits mostly inhibitors | 420,000 compounds, 12% hits | AID 686979; also: potency is read from the fitted curve at half-maximal effect; nearly all actives have a fitted effect of over 55% in size
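Chicken DT40 Tdp1-/- cells stably complemented with human TDP1 were seeded at 400 cells/well in medium containing 20 nM camptothecin, exposed to pin-transferred compounds, and grown at 37 °C for at least 48 hr. Viability was read as ATP luminescence.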
IL1B secr inh = blocks inflammasome-driven IL-1 beta release. activity change, % at 57.5 µM. 360,000 compounds, 4.7% hits. THP-1 LPS/ATP IL-1B secretion, AlphaLISA, 16 h; hits give low values. AID 743279; in the data active = activity change below about -50%; inconclusive = mostly about -30% to -49%
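THP-1 cells pretreated 1 hr with compounds (up to 57.5 uM final), then stimulated with LPS (250 ng/mL final) plus ATP (1.25 mM final); secreted IL-1B measured by AlphaLISA after 16 hr, decreased signal indicating inhibition.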
DT40 TDP1 no CPT = qHTS for Inhibitors of human tyrosyl-DNA phosphodiesterase 1 (TDP1): qHTS in cells in absence of CPT; DT40 Tdp1-/- hTDP1 cells, no CPT, ATP luminescence, 48 h; Potency, µM (highest dose often 46.2 µM), for inactives: top-dose activity change, negative = growth inhibition, hits mostly inhibitors; 420,000 compounds, 15% hits; also: potency is read from the fitted curve at half-maximal effect; nearly all actives have a fitted effect of over 55% in size
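Growth of hTDP1-complemented DT40 Tdp1-knockout cells is measured by ATP luminescence after at least 48 hr compound exposure at 37 °C, with DMSO substituting for the 20 nM CPT used in the parallel screen.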
ELG1 DNA repair = ELG1-dependent DNA repair inhibition. HEK293T ELG1-luciferase reporter, luminescence, 16 h; DNA damage induced by 5-fluorouridine. Potency, µM (titrated, usually from 46.1 µM), without a hit: at the highest dose activity change, negative = inhibition, actives largely listed as inhibitors. 330,000 compounds, 2.3% hits. AID 504467; also: potency is read from the fitted curve at half-maximal effect; nearly all actives have a fitted effect of over 55% in size
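Cells (2,000 per well) received 5-fluorouridine plus test compound or DMSO and were incubated 16 hr at 37 °C, 5% CO2. Luciferase activity was read by luminescence 30 min after ONE-Glo addition; signal suppression marked inhibition of damage-induced ELG1 function.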
Starred values were filed as active, the others as inactive; ? = inconclusive; . = not tested or not shown; [ ] = remark or other dose. Unless noted, calls follow the shape of the dose curve; as a rule, active = well fitted curve in the direction sought with a large enough effect; inconclusive = small, poorly fitted or top-dose-only effect, or another doubt; inactive = no such curve, though single readings can be large; an effect the other way counts as inactive or inconclusive. % is scaled to controls: 0 for no effect and ±100 for the full control effect.

SMILES	TDP1 block	Giardia kill	DT40 TDP1 CPT	IL1B secr inh	DT40 TDP1 no CPT	ELG1 DNA repair
COc1cc(/C=C/C(=O)N2CCN(C(=O)/C=C/c3cc(OC)c(OC)c(OC)c3)CC2)cc(OC)c1OC	12%	13	-4%	-8	-16%	2%
Cn1c(SCc2ccc(F)cc2Cl)nc2ccccc2c1=O	-3%	24	?	45	15µM*	-1%
O=C(c1ccccc1)[C@@H]1[C@@H](C(=O)c2ccc(F)cc2)[C@@]2(C(=O)Nc3ccccc32)[C@H]2c3ccccc3C=CN12	5%	-1	23µM*	?	15µM*	?
COCc1c(C(=O)N2CCN(C)CC2)cnn1-c1ncc2c(n1)-c1ccccc1CCC2	.	.	7%[9.04 µM]	.	-15%	.
CCCCC(O)(CCCC)C(=O)N/N=C(\C)c1ccc(Cl)cc1	.	8	?	-54*	?	?
CCCCC(=O)N/N=C/c1ccc(-c2ccc([N+](=O)[O-])cc2)o1	0%	-2	?	-21	16µM*	6%
O=C(NN=Cc1cccc2ccccc12)C(=O)NN=Cc1cccc2ccccc12	.	-2	?	-20	15µM*	.
O=C1Cc2ccccc2C(c2ccc(Cl)cc2)N1 (stereo unspecified)	3%	-7	?	3	?	-18%
CCNC(=S)N(Cc1cccs1)Cc1cc2cc(OCC)ccc2[nH]c1=O	0%	16	?	-2	16µM*	?
Cc1ccsc1C(=O)Nc1nc2ccccc2[nH]1	9%	-11	?	51	?	?
CCOc1ccc(NC(=O)C2CCN(S(=O)(=O)c3ccc4c(c3)CC(C)N4C(C)=O)CC2)cc1 (stereo unspecified)	0%	-20	?	52	?	-26%
CCC(=O)N1CCN(c2ccc(NC(=O)c3ccc(Br)o3)cc2)CC1	5%	9	-8%	-56*	-14%	?
COc1cccc(OCc2cc(C(=O)N3CCN(C)C(c4ccccc4)C3)no2)c1 (stereo unspecified)	5%	-22	26µM*	20	?	?
Cc1ccc(NC(=O)CC2Oc3ccccc3NC2=O)cc1C (stereo unspecified)	3%	.	-2%	.	-21%	.
CCN(CC(=O)Nc1ccccc1C(F)(F)F)C(=O)c1ccccc1Cc1ccccc1	.	-2	?	-26	21µM*	-7%
COc1ccc(-c2nnc(SCCC(=O)O)n2-c2ccccc2)cc1OC	4%	8	-1%	12	12%	-7%
COc1cccc(CN2CCN(C(=O)c3cc(-c4ccncc4)nc4ccc(C)cc34)CC2)c1	.	-8	23µM*	-14	16µM*	.
C[C@@H]1CN([C@H](C)CO)C(=O)CCCn2cc(nn2)CO[C@H]1CN(C)C(=O)Nc1cccc(F)c1	.	.	7%	27	11%	.
CN(CC(=O)Nc1cccc(F)c1)C(=O)CSc1ccccc1	0%	-2	-10%	-2	?	-1%
CC(C)(C)OC(=O)C[C@@H]1C/C=C\C[C@@H](CC(=O)NCCO)C(=O)NC[C@@H](c2ccccc2)OC1=O	-3%	-19	1%	1	-7%	14%
Cc1cccc(N2CCN(C(=O)NC(C)c3ccc(F)c(F)c3)CC2)c1C (stereo unspecified)	.	0	?	-26	?	8%
COc1ccc(C(=O)NC(C(=O)NCC2(N3CCCCC3)CCCCC2)C(C)C)cc1 (stereo unspecified)	1%	9	2%	-19	-4%	6%
Cn1c(N2CCN(S(=O)(=O)c3ccc(F)cc3)CC2)nc2ccccc21	-2%	2	?	0	?	?
C[C@@H]1CN([C@H](C)CO)S(=O)(=O)c2ccc(Br)cc2O[C@H]1CN(C)C(=O)C1CC1	.	.	-19%	-6	-9%	.
O=C(c1ccccc1)N1CCN(c2ccc([N+](=O)[O-])c(NCc3cccnc3)c2)CC1	4%	4	?	-28	?	?
COc1ccccc1CNC(=O)[C@H](Cc1c[nH]c2ccccc12)NC(=O)[C@@H]1Cc2ccccc2CN1	.	-13	?	0	?	-10%
O=C(N/N=C/c1ccco1)c1ccccc1OCc1ccc(Br)cc1	7%	8	21µM*	-5	23µM*	?
Cn1cc(-c2cc3n(n2)CCC(=O)N3CCCC(=O)NCc2ccc(Cl)cc2)c2ccccc21	1%	.	?	.	?	.
CC(C)(C)OC(=O)C(Oc1ccccc1[N+](=O)[O-])C(=O)OC(C)(C)C	.	.	?	0	?	.
